Here are results for eight compounds from PubChem BioAssay.

The source made the active and inactive calls.

Assay [1] concerns Wnt5a (protein binding on small-molecule microarray). Kind of assay: small molecules binding Wnt5a protein – biophysical, small-molecule microarray, 635/667 nm fluorescence, primary screen (AID 1142).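 Note: fluorescence read at 667 nm with signal to noise per printed feature.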 The note with it: 635 nm fluorescence, higher = more signal.
Assay [2] is described as follows: ATP-based viability of Huh7 replicon cells – cell-based, CellTiter-Glo luminescence, basal, 48 h, cytotoxicity control for HCV replication inhibitor project, primary screen (AID 1143).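 Note: Huh7 hepatoma cells carrying a hepatitis C replication reporter with no stimulus; test concentration not given here.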 The note with it: higher = more signal, called active from +8 up or from −8 down. On the technique in general: A replicon is a self-replicating genome or part of one, used to study replication in cells.

Assay [3] can be described thus: basal CRE-LacZ reporter activity in PC12 – cell-based, unstimulated, primary screen (AID 1145). The note with it: no forskolin, luminescence, 4.5 h, higher = more signal, called active from +8 up or from −8 down.
A short description of assay [4]: forskolin-driven CRE-LacZ activity in PC12 – cell-based, CRE-LacZ reporter, forskolin-stimulated, primary screen (AID 1146).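 Note: PC12 cells with 6xCRE LacZ reporter stimulated by forskolin 10 µM; beta-galactosidase reporter signal reflecting CREB driven transcription.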 The conditions noted are these: luminescence, 4.5 h, higher = more signal, called active from +8 up or from −8 down.
The target of assay [5] is Streptavidin (Streptomyces avidinii) (UniProt P22629). In words: compounds binding control protein streptavidin – biophysical, small-molecule microarray, 635/667 nm fluorescence, artefact control for SMM compound annotation, primary screen (AID 1147).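 Note: signal reflects streptavidin binding to arrayed compounds as a control protein.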 The conditions noted are these: higher = more signal.
Assay [6] is described as follows: probe aInhba binding on compound microarray – biochemical, small-molecule microarray, 635/667 nm fluorescence, primary screen (AID 1148).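 Note: score merges 667nm spot fluorescence with signal-to-noise for antibody binding to printed compounds.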 The note with it: higher = more signal.
The target in assay [7] is Torsin-1A (Homo sapiens) (UniProt O14656). Kind of assay: TOR1A wild-type binding on microarray – cell lysate, small-molecule microarray, lysate, 635/667 nm, primary screen (AID 1149). The note with it: COS7 hTOR1A-WT lysate, 635 nm fluorescence, higher = more signal.
The target is the same in assay [8]. In words: torsin A mutant lysate binding on microarrays – cell lysate, small-molecule microarray, COS7 lysate, 635/667 nm fluorescence, primary screen (AID 1150).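 Note: score pools 667 nm emission and signal to noise measuring lysate protein binding.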 The note with it: COS7 hTOR1A mutant lysate, 635 nm fluorescence, higher = more signal.
Assay [9] relates to Sonic hedgehog protein (Shh). Kind of assay: Sonic hedgehog microarray binding compounds – biochemical, small-molecule microarray, 635/667 nm fluorescence, primary screen (AID 1151).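 Note: Shh protein binding to compounds spotted on small-molecule microarray slides; score combines spot fluorescence intensity with signal-to-noise across triplicate slides.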 The note with it: 635 nm fluorescence, higher = more signal.
Assay [10] is described as follows: optical density shifts of acrAB sulA E. coli – strain DRC41, OD650, 48 h, E. coli filamentation inducer project, primary screen (AID 1152).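 Note: E. coli MC1000 strain DRC41 lacking acrAB efflux pump and sulA.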 The note with it: higher = more signal, called active from +8 up or from −8 down.
The nature of assay [11]: probe aLefty1 binding on compound microarray – biochemical, small-molecule microarray, 635/667 nm fluorescence, primary screen (AID 1153).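 Note: score merges spot fluorescence with signal-to-noise ratio from the scanned slide images.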 The conditions noted are these: higher = more signal.
Assay [12] is described as follows: plasmodial surface anion channel blockers, osmotic lysis – cell-based, P. falciparum Indochina, OD700, 1 h, primary screen (AID 1154). The conditions noted are these: P. falciparum Indochina infected RBC osmotic lysis, higher = more signal, called active from +8 up or from −8 down.
Assay [13] in a line: plasmodial surface anion channel blockers, osmotic lysis – cell-based, P. falciparum Indochina, OD700, 2 h, primary screen (AID 1155).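 Note: lysis reports solute entry through the parasite surface anion channel PSAC.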 The conditions noted are these: P. falciparum Indochina infected erythrocytes, higher = more signal, called active from +8 up or from −8 down.
Assay [14] in a line: changes in parasitized red cell lysis, either direction – P. falciparum Indochina, OD700, 3 h, PSAC antagonist project, primary screen (AID 1156). The note with it: P. falciparum-infected erythrocytes, osmotic lysis, higher = more signal, called active from +8 up or from −8 down.
A short description of assay [15]: plasmodial surface anion channel blockers, osmotic lysis – cell-based, P. falciparum Indochina, OD700, 18 h, primary screen (AID 1157). The note with it: P. falciparum Indochina infected erythrocytes, osmotic lysis OD700, 18 h; higher = more signal, called active from +8 up or from −8 down.
Assay [16] in a line: S6 kinase pathway phospho-S6 level changes – cell-based, A549, cytoblot, luminescence, serum-stimulated, primary screen (AID 1158).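 Note: serum-stimulated A549 lung adenocarcinoma cells; signal is phosphorylated S6 detected by cytoblot immunostaining with HRP secondary.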 The note with it: 5 h, higher = more signal.
For assay [17], the target named is NADPH oxidase 2 (Homo sapiens) (UniProt P04839). Kind of assay: compounds shifting NOX2 Amplex Red fluorescence – cell-based, HEK293-NOX2, PMA-stimulated, NOX inhibitor project, primary screen (AID 1159). Note: test concentration not given here. The note with it: 45 min, higher = more signal, called active from +8 up or from −8 down.
Assay [18] has as its target NADPH oxidase 4 (Homo sapiens) (UniProt Q9NPH5). In words: compounds shifting NOX4 Amplex Red fluorescence – cell-based, HEK293-NOX4, tetracycline-induced, NOX inhibitor project, primary screen (AID 1160). The note with it: HEK293-NOX4, Amplex Red H2O2 fluorescence, 45 min; higher = more signal, called active from +8 up or from −8 down.
In assay [19] the target is NADPH oxidase 5 (Homo sapiens) (UniProt Q96PH1). Kind of assay: compounds shifting NOX5 Amplex Red fluorescence – cell-based, HEK293-NOX5, NOX inhibitor project, primary screen (AID 1161). The conditions noted are these: HEK293-NOX5, ionomycin, 45 min, higher = more signal.
Chain of NADPH oxidase 5 (Homo sapiens) (Q96PH1 whole entry, looked up): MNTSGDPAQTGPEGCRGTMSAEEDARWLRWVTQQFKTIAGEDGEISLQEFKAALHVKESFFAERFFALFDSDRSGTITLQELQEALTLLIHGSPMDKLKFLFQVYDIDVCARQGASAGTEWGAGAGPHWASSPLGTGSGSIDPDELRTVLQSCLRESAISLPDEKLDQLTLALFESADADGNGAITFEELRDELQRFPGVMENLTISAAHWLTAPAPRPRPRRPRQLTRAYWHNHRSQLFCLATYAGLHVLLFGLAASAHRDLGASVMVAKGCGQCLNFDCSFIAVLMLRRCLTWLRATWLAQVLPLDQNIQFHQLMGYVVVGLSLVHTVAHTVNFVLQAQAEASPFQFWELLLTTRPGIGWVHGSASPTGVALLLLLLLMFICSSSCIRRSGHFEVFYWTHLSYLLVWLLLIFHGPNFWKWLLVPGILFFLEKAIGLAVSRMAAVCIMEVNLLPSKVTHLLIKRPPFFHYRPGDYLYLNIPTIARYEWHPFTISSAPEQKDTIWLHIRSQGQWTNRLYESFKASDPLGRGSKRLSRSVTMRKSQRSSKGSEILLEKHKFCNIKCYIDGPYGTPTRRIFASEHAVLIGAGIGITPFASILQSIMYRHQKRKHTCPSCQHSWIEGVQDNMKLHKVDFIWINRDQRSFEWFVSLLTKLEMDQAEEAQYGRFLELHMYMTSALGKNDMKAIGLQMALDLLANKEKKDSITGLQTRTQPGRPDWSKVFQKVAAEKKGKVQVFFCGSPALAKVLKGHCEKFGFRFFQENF

Chain of NADPH oxidase 2 (Homo sapiens) (P04839 whole entry, looked up): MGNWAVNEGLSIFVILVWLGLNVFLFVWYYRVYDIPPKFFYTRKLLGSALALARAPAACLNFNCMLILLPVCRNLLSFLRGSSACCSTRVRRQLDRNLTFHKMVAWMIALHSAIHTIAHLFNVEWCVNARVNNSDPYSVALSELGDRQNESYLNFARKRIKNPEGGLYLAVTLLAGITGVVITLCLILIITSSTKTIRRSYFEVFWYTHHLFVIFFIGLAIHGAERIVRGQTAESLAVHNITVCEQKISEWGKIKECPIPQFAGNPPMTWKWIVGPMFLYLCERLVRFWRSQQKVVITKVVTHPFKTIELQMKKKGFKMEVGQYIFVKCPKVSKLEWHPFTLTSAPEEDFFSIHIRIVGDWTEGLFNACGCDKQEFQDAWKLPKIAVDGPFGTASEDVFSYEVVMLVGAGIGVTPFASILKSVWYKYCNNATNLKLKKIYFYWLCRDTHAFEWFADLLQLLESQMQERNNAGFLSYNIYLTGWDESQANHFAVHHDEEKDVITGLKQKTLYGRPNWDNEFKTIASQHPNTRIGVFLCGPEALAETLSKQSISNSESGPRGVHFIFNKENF
Chain of Torsin-1A (Homo sapiens) (O14656 whole entry, looked up): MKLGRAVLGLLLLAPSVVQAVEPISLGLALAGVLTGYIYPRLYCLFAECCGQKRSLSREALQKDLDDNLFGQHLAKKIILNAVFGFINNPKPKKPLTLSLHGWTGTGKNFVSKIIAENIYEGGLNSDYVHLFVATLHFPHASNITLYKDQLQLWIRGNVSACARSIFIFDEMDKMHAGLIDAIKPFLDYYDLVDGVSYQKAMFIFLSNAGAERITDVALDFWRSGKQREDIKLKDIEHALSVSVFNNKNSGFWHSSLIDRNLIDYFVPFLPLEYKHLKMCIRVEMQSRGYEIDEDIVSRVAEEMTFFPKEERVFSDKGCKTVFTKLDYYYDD
Chain of Streptavidin (Streptomyces avidinii) (P22629 whole entry, looked up): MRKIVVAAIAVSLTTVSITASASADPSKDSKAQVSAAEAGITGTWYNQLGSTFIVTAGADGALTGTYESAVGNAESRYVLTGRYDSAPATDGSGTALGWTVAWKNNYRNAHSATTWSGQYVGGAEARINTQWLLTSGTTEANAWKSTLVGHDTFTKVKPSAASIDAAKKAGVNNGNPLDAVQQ
Chain of NADPH oxidase 4 (Homo sapiens) (Q9NPH5 whole entry, looked up): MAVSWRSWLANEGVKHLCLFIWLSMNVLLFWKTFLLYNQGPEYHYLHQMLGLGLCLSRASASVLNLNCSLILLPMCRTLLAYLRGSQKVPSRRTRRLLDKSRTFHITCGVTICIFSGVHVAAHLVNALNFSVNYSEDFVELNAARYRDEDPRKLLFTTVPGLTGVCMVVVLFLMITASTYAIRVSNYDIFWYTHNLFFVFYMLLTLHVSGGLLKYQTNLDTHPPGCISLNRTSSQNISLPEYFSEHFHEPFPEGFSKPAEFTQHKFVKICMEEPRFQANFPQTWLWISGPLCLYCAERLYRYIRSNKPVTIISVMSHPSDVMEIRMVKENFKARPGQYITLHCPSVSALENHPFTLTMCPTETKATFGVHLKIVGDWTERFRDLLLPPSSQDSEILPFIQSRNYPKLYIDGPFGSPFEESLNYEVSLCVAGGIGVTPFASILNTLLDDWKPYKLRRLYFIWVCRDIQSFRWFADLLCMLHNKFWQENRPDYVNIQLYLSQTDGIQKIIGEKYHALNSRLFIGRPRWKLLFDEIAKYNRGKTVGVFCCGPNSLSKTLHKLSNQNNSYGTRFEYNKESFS

With `CO[C@H]1COC(=O)CC=C[C@H](C)COC(=O)[C@@H](OCc2ccccc2)C=C[C@@H]1C`, the composite z-score in assay [1] was -0.192; in [5], 0.846; in assay [6], -0.29; in the assay with Torsin-1A (Homo sapiens) [7], 2.67; in the assay with Torsin-1A (Homo sapiens) [8], 2.29; in assay [9], 2.06. The composite z-score in [11] is -0.338. Also, the z-score in assay [2] was -4.32 (inactive); in assay [3], 0.252 (inactive); in [4] it was -1.2 (inactive); in assay [10], -0.168 (inactive); in assay [12], 0.733 (inactive); in assay [13], -1.13 (inactive). In addition, the z-score was -0.858 (inactive) in [14]; -2.2 (inactive) in assay [15]; 1.27 in assay [16]; 0.837 (inactive) in assay [17]; -0.234 (inactive) in assay [18]; 0.164 in assay [19].
Turning to `CO[C@H]1COC(=O)[C@@H](C)NC(=O)CC=C[C@@H](C)[C@H](OC)COC(=O)CC=C[C@@H]1C`, the composite z-score in assay [1] is 0.0227; in assay [5], 0.0569; in assay [6] it was -0.39; in the assay with Torsin-1A (Homo sapiens) [7] it was 1.45; with Torsin-1A (Homo sapiens) [8], 1.69; in assay [9] it was 2.21. Further, the composite z-score in assay [11] stood at 0.0455. The z-score in [2] was -2.38 (inactive); in assay [3] it was -0.747 (inactive); in assay [4] it was -1.2 (inactive); in assay [10], 0.394 (inactive); in assay [12] it was 1.08 (inactive); in assay [13], -0.211 (inactive). Also, the z-score in assay [14] was 0.237 (inactive); in assay [15] it was -1.58 (inactive); in assay [16] it was 0.722; in assay [17], 0.714 (inactive); in assay [18], 0.981 (inactive); in assay [19], 0.539.
With `COCCOC(=O)N1C(=O)[C@@]2(c3cc(C#CCC(C(=O)OC)C(=O)OC)ccc31)[C@H](C(=O)N1CCN(c3ncccn3)CC1)[C@H]1C(=O)O[C@H](c3ccccc3)[C@H](c3ccccc3)N1[C@@H]2c1ccc(O)cc1`, the composite z-score in assay [1] stood at 0.117; in [5], 0.043; in assay [6], 0.0386; with Torsin-1A (Homo sapiens) [7], 0.143; with Torsin-1A (Homo sapiens) [8], 0.731; in assay [9], 1.38. Further, the composite z-score in [11] came to 0.443. Moreover, the z-score was -3.81 (inactive) in assay [2]; -0.671 (inactive) in assay [3]; -0.784 (inactive) in [4]; 3.34 (inactive) in assay [10]; 1.92 (inactive) in assay [12]; -0.0642 (inactive) in [13]. Also, the z-score in [14] is -0.504 (inactive); in assay [15], -1.39 (inactive); in [16] it was 1.69; in assay [17] it was 1.28 (inactive); in [18], 0.7 (inactive); in [19], 1.82.
For the compound `CO[C@H]1COC(=O)[C@H](CCSC)NC(=O)CC=C[C@@H](C)COC(=O)[C@@H](OCc2ccccc2)C=C[C@@H]1C`, the composite z-score in assay [1] is 0.156; in [5] it was -0.154; in [6], -0.0762; in the assay with Torsin-1A (Homo sapiens) [7] it was 2.88; with Torsin-1A (Homo sapiens) [8], 2.85; in assay [9], 1.93. For the same compound, the composite z-score in assay [11] is -0.109. Also, the z-score was 0.111 (inactive) in assay [2]; -0.0223 (inactive) in assay [3]; -0.48 (inactive) in assay [4]; -0.332 (inactive) in [10]; -0.349 (inactive) in assay [12]; 0.238 (inactive) in assay [13]. The z-score in [14] was 0.04 (inactive); in assay [15], -0.236 (inactive); in [16], 0.182; in [17], 1.65 (inactive); in [18], -1.43 (inactive); in assay [19] it was 0.00807.
As for `O=C(O)[C@@H]1Cc2c([nH]c3ccccc23)[C@@H](c2ccccc2)N1`, the composite z-score in assay [1] was 0.019; in [5], 0.29; in assay [6], -0.164; in the assay with Torsin-1A (Homo sapiens) [7], 0.589; in the assay with Torsin-1A (Homo sapiens) [8], 0.409; in [9], 0.371. Also, in assay [11], the composite z-score is -0.202. The z-score in [2] was -0.691 (inactive); in assay [3], 0.109 (inactive); in assay [4] it was -1.69 (inactive); in assay [10] it was 0.327 (inactive); in assay [12], 0.864 (inactive); in assay [13], 0.71 (inactive). Further, the z-score in assay [14] was 1.46 (inactive); in [15], 0.152 (inactive); in assay [16] it was -0.344; in [17], 1.04 (inactive); in assay [18] it was -0.429 (inactive); in [19], -0.614.
Take `COc1ccc(-c2ccccc2[C@@H]2N[C@H](C(=O)O)CC[C@H]2C)cc1`: the composite z-score in [1] is -0.053; in assay [5], 0.376; in assay [6] it was -0.109; with Torsin-1A (Homo sapiens) [7], 0.69; with Torsin-1A (Homo sapiens) [8], 0.272; in assay [9], 0.289. The composite z-score in assay [11] was -0.147. Moreover, the z-score in assay [2] was -1.45 (inactive); in assay [3], 1.01 (inactive); in assay [4], -0.902 (inactive); in assay [10], 0.522 (inactive); in assay [12], 0.908 (inactive); in assay [13], 0.443 (inactive). Also, the z-score in [14] was 1.42 (inactive); in [15], -0.0201 (inactive); in assay [16] it was 0.305; in assay [17], 0.653 (inactive); in [18], -1.28 (inactive); in assay [19] it was -0.431.
Turning to `C=CC[C@]1(C(=O)OC)N=C(c2ccc(OCCCO)cc2)O[C@H]1c1ccccc1CN=[N+]=[N-]`, the composite z-score is 0.832 in assay [1]; -1.12 in assay [5]; 0.0232 in assay [6]; 0.101 in the assay with Torsin-1A (Homo sapiens) [7]; -0.0021 in the assay with Torsin-1A (Homo sapiens) [8]; 0.0034 in assay [9]. Also, the composite z-score in assay [11] was determined as 0.419. Besides, the z-score is -3.72 (inactive) in assay [2]; 5.1 (inactive) in assay [3]; -0.911 (inactive) in [4]; 0.919 (inactive) in [10]; 21.2 (active) in assay [12]; 4.18 (inactive) in [13]. Also, the z-score in assay [14] is 1.7 (inactive); in assay [15] it was 0.786 (inactive); in assay [16], 0.363; in assay [17] it was -3.18 (inactive); in [18], -0.411 (inactive); in assay [19], -2.23.
With `CCN1C(C)=C(C(=O)OC)[C@@H](c2ccccc2)N2C(=O)[C@@]3(C(=O)OC)O[C@@]12[C@@H]1C(=O)CCC[C@@H]13`, the composite z-score in [1] is 0.365; in assay [5], -0.213; in assay [6], 0.115; in the assay with Torsin-1A (Homo sapiens) [7] it was 0.385; in the assay with Torsin-1A (Homo sapiens) [8], 0.353; in assay [9] it was 2.02. Moreover, the composite z-score in [11] is -0.0518. Moreover, the z-score in [2] is -0.419 (inactive); in [3], 0.462 (inactive); in assay [4], -0.51 (inactive); in [10], -0.128 (inactive); in assay [12], 0.732 (inactive); in assay [13] it was -0.69 (inactive). For the same compound, the z-score in [14] was 1.56 (inactive); in [15], -1.11 (inactive); in [16], 0.641; in [17] it was 0.715 (inactive); in [18], 1.11 (inactive); in assay [19], 0.25.
